Here are results for seven molecules from PubChem BioAssay (Tox21).

Results filed as inconclusive are left out. Values without a mark were called inactive. Activity calls are given as the source filed them. Unless noted, the call rests on the fitted dose curve; in most records, active means well fitted curve in the direction sought with a large enough effect in the repeat runs; inconclusive means weak or mixed curves; inactive means no such curve, though single readings can be large; an effect the other way counts as inactive or inconclusive.

Test [1] in a line: qHTS assay to identify small molecule antagonists of the thyroid receptor (TR) signaling pathway (AID 743065). Further: nearly all actives have a fitted effect of over 55% in size. The essentials: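 GH3.TRE-Luc rat pituitary cells carrying two TR response elements driving luciferase were plated for 4 h, given compound plus 1 nM T3 (final), and incubated 23.5 h at 37 C. ONE-Glo luminescence measured reporter inhibition; CellTiter-Fluor fluorescence tracked cytotoxicity.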
For orientation: qHTS replaces the single test concentration by a dilution series.

Test [2] concerns thyroid hormone receptor (rat, GH3 cells). The experiment in a line: qHTS assay to identify small molecule agonists of the thyroid receptor (TR) signaling pathway (AID 743066; calls by dose curve).
Test [3] deals with Estrogen receptor (Homo sapiens) (UniProt P03372). The test can be described thus: qHTS assay to identify small molecule antagonists of the estrogen receptor alpha (ER-alpha) signaling pathway (AID 743069; active means well fitted curve in the direction sought with a large enough effect in the signal ratio in the repeat runs, not every such curve was filed as active; the % refers to the signal ratio). The essentials: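 Estradiol-stimulated ER-alpha-UAS-bla HEK293 cells, 18 hr compound exposure at 37C. LiveBLAzer B/G substrate, 2 hr RT, fluorescence read.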
Chain of Estrogen receptor (Homo sapiens) (P03372 whole entry, looked up): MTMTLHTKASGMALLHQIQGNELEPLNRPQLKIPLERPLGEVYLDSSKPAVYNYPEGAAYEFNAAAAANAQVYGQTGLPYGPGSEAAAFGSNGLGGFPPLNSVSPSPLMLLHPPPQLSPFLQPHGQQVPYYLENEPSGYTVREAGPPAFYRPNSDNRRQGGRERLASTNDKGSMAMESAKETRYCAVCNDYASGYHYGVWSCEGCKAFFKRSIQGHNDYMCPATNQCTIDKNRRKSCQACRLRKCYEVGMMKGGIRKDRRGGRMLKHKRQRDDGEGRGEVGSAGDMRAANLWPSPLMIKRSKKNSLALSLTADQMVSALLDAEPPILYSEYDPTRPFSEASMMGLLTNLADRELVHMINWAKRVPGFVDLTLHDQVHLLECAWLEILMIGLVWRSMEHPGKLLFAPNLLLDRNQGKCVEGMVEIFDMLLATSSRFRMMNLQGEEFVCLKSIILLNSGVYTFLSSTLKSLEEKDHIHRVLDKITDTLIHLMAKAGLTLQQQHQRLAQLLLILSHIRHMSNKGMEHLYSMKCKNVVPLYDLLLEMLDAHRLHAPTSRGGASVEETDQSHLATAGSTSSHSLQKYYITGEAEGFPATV
For test [4] the target is unchanged. The test can be described thus: qHTS assay to identify small molecule agonists of the estrogen receptor alpha (ER-alpha) signaling pathway (AID 743075; calls by dose curve;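 further: HEK293 GripTite cells with ER-alpha and UAS-driven beta-lactamase reporter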).
Test [5] shares this target. The experiment in a line: qHTS assay to identify small molecule agonists of the estrogen receptor alpha (ER-alpha) signaling pathway using the BG1 cell line (AID 743079). Further: nearly all actives have a fitted effect of over 20% in size. The settings on record: BG1Luc4E2 cells, ERE-luciferase agonist, 22 h; at 70.3 µM (top of the series).
The nature of test [6]: qHTS assay to identify small molecule antagonists of the estrogen receptor alpha (ER-alpha) signaling pathway using the BG1 cell line - cell viability counter screen (AID 743081).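 Further: compound given together with 17beta-estradiol as the ER stimulus; nearly all actives have a fitted effect of over 45% in size.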
A further test has as its target Aromatase (Homo sapiens) (UniProt P11511). The experiment in a line: qHTS assay to identify aromatase inhibitors (AID 743083). Further: nearly all actives have a fitted effect of over 55% in size.
A short description of test [7]: qHTS assay to identify aromatase inhibitors - cell viability counter screen (AID 743084).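 Further: cells stimulated with testosterone during compound exposure; nearly all actives have a fitted effect of over 55% in size.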
Test [8] concerns the target Aryl hydrocarbon receptor (Homo sapiens) (UniProt P35869). The experiment in a line: qHTS assay to identify small molecule that activate the aryl hydrocarbon receptor (AhR) signaling pathway (AID 743085). Further: nearly all actives have a fitted effect of over 15% in size. Further: potency means the concentration at half of the fitted maximal effect.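 On activation: HG2L7.5c1 human HepG2 liver cells with stably integrated DRE-driven firefly reporter.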 The essentials:
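Measured in HG2L7.5c1 cells: CellTiter-Fluor signal (30 min incubation, 37C) for viability, then luciferase luminescence (30 min, room temperature). Compound contact time was 24 h at 37C, following a 5 h pre-incubation.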

Test [9] in a line: qHTS assay to identify small molecule that activate the aryl hydrocarbon receptor (AhR) signaling pathway - cell viability counter screen (AID 743086).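 Further: HepG2 liver cells carrying the AhR DRE luciferase reporter; nearly all actives have a fitted effect of over 45% in size.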 The essentials: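 HepG2-AhR-luc (HG2L7.5c1) cells, 4000/well, were preincubated 5 h at 37C, exposed to compound in qHTS format for 24 hr at 37C, then given CellTiter-Fluor for 30 min; viability was read as fluorescence in the reporter wells.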

Test [10] addresses Peroxisome proliferator-activated receptor gamma (Homo sapiens) (UniProt P37231). The test can be described thus: qHTS assay to identify small molecule agonists of the peroxisome proliferator-activated receptor gamma (PPARg) signaling pathway (AID 743094; active means well fitted activation curve with a large enough effect in the signal ratio in the repeat runs, not every such curve was filed as active; the % refers to the signal ratio). The essentials:
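GeneBLAzer PPARg UAS-bla HEK293H cells carrying a stably integrated beta-lactamase reporter were pre-incubated 5 h at 37C, then exposed to compounds in DMSO for 17 h at 37C; LiveBLAzer B/G FRET substrate was added for 1 h at room temperature and fluorescence read.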

The target is the same in test [11]. The experiment in a line: qHTS assay to identify small molecule antagonists of the peroxisome proliferator-activated receptor gamma (PPARg) signaling pathway (AID 743191; calls by dose curve; further: nearly all actives have a fitted effect of over 30% in size). The essentials:
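GeneBLAzer PPARg UAS-bla HEK293H cells carrying a UAS-driven beta-lactamase reporter were plated at 3000 cells/well, preincubated 5 h at 37C, then given compound for 17 h at 37C; LiveBLAzer B/G FRET substrate was read after 1 h at room temperature.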

Test [12] is described as follows: qHTS assay to identify small molecule antagonists of the peroxisome proliferator-activated receptor gamma (PPARg) signaling pathway - cell viability counter screen (AID 743194). Further: nearly all actives have a fitted effect of over 55% in size. As to conditions: Potency: co-treated with 50 nM rosiglitazone. In short, it runs like this:
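PPARg-UAS-bla HEK293H cells were plated, rested 5 h at 37 C, then treated with compounds plus rosiglitazone (50 nM final) for 17 h at 37 C; viability was then read by CellTiter-Glo luminescence after 30 min at room temperature.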

Test [13] can be described thus: qHTS assay for small molecule agonists of the antioxidant response element (ARE) signaling pathway (AID 743202; active means well fitted activation curve with a large enough effect in the signal ratio in the repeat runs, not every such curve was filed as active; the % refers to the signal ratio). In short, it runs like this:
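Compounds delivered in DMSO to ARE-bla HepG2 cells (2,000 cells/well, pre-incubated 5 h) and left 16 h at 37 C. LiveBLAzer B/G FRET substrate then added for 2 h at RT before fluorescence reading.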

Test [14] is described as follows: qHTS assay for small molecule agonists of the antioxidant response element (ARE) signaling pathway - cell viability counter screen (AID 743203; calls by dose curve; further: nearly all actives have a fitted effect of over 55% in size). The essentials: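 CellSensor ARE-bla HepG2 cells, 2,000 per well, rested 5 hrs at 37C/5% CO2, then exposed to compound in DMSO for 16 hrs; viability read as CellTiter-Glo luminescence after 30 min at room temperature, in the reporter wells.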

A short description of test [15]: qHTS assay to identify small molecule agonists of the peroxisome proliferator-activated receptor delta (PPARd) signaling pathway - cell viability counter screen (AID 743211). Further: nearly all actives have a fitted effect of over 55% in size. In short, it runs like this:
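Following 5 h plating at 37 C and 5% CO2, PPARd UAS-bla HEK293H cells took up test compounds for 17 h. Viability was quantified by luminescence 30 min after CellTiter-Glo addition at room temperature.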

A short description of test [16]: qHTS assay to identify small molecule antagonists of the estrogen receptor alpha (ER-alpha) signaling pathway - cell viability counter screen (AID 743074; calls by dose curve;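 further: HEK293 cells carrying ER-alpha-UAS-bla reporter stimulated with 17beta-estradiol; nearly all actives have a fitted effect of over 45% in size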).
Test [17] in a line: qHTS assay for small molecule activators of the heat shock response signaling pathway - cell viability counter screen (AID 743209). Further: nearly all actives have a fitted effect of over 50% in size. The essentials: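 CellSensor HSE-bla HeLa cells, plated overnight at 37 C/5% CO2, were exposed to compounds in DMSO for 5 h at 37 C. Viability was then read in the same wells by CellTiter-Glo luminescence after 30 min at room temperature.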
The nature of test [18]: qHTS assay to identify small molecule antagonists of the estrogen receptor alpha (ER-alpha) signaling pathway using the BG1 cell line (AID 743080; calls by dose curve;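 further: BG1 cells stimulated with 17beta-estradiol alongside compound; nearly all actives have a fitted effect of over 25% in size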). The essentials:
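After 5 days in phenol-red-free 10% charcoal-stripped FBS medium, BG1-Luc-4E2 cells were seeded, left 24 h at 37 C, co-treated with compounds and 17beta-estradiol for 21.5 h, then assayed for viability and luciferase.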

Test [19] can be described thus: qHTS assay for small molecule activators of the heat shock response signaling pathway (AID 743210; active means well fitted activation curve with a large enough effect in the signal ratio in the repeat runs, with a control signal flat, not every such curve was filed as active; the % refers to the signal ratio;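 further: HeLa cells with beta-lactamase reporter driven by heat shock elements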). In short, it runs like this: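 Reporter gene assay: HeLa cells stably bearing an HSE-bla construct, compound treatment 5 h at 37 C, LiveBLAzer substrate 2.5 h at RT, fluorescence intensity.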
On the % scale 0 is the no-effect control and ±100 the full control effect.

Chain of Peroxisome proliferator-activated receptor gamma (Homo sapiens) (P37231 whole entry, looked up): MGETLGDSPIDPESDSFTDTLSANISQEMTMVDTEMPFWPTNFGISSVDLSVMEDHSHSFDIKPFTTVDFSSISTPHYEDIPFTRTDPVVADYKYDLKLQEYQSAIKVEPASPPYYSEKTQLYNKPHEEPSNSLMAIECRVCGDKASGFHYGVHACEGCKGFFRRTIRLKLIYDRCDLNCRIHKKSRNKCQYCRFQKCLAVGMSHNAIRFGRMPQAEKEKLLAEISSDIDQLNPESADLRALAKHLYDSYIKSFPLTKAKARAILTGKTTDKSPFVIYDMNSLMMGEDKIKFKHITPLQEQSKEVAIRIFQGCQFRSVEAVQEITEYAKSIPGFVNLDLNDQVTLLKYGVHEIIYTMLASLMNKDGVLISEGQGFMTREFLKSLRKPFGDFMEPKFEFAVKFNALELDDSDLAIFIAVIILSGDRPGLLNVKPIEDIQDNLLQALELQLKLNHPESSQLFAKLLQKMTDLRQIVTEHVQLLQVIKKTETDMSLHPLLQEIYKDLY
Chain of Aryl hydrocarbon receptor (Homo sapiens) (P35869 whole entry, looked up): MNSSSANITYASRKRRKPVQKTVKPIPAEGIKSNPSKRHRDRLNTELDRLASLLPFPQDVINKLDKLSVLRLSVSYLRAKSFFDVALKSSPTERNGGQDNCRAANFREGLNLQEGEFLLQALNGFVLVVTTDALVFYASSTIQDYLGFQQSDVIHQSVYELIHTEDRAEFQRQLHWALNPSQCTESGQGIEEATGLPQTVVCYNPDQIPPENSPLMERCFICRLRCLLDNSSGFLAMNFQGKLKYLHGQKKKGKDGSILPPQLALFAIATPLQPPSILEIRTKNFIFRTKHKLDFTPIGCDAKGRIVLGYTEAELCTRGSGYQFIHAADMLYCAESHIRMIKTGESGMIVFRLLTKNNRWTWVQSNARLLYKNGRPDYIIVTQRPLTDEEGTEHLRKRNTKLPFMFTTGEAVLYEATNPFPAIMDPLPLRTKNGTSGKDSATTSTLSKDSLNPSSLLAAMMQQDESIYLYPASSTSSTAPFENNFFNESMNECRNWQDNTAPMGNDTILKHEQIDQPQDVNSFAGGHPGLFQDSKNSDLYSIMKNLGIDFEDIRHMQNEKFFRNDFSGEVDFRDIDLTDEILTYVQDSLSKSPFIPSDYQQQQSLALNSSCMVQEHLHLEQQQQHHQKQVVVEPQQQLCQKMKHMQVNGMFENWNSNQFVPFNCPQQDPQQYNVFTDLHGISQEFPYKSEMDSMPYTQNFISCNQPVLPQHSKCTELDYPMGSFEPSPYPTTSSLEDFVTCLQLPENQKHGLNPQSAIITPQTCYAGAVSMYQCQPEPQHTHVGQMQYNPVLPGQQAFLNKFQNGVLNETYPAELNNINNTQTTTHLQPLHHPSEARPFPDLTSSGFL
Chain of Aromatase (Homo sapiens) (P11511 whole entry, looked up): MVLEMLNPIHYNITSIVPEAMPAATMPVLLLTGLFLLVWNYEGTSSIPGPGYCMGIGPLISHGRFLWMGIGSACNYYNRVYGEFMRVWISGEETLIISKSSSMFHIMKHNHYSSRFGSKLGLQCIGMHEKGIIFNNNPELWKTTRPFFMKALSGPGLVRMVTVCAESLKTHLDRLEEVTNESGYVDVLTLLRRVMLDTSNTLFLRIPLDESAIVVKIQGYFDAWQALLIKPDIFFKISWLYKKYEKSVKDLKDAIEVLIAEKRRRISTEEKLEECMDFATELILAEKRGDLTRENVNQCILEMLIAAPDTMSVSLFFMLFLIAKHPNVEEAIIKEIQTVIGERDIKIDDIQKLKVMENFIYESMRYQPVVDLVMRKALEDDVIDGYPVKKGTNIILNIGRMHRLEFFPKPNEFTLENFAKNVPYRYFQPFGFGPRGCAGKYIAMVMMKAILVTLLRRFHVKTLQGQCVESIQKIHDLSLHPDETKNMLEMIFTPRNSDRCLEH

Turning to `CC(=O)Nc1cc([As](=O)(O)O)ccc1O`, the Potency result (in [1]; in test [2]; in [3]; in test [4]; in [6]; with Aromatase (Homo sapiens)) was “inactive” each time. Also, the Potency result in test [7], in test [8], in test [11], in test [12], in test [13] and in test [14] was “inactive” in each case. Moreover, the Potency result in test [15] is “inactive”. In [5], the activation is 10%. For the same molecule, the call in test [9] and in test [10] was inactive.

With `Cc1cc(C)nc(Nc2ccccc2)n1`, the Potency entry (in test [1]; in [2]; in [3]; in test [4]; in test [6]; with Aromatase (Homo sapiens)) was “inactive” throughout. The Potency result in test [7], in test [11], in test [12], in test [13], in [14] and in [17] was “inactive” throughout. In addition, in test [15], the Potency entry was “inactive”. Besides, the outcome in test [16], in test [9] and in test [10] was inactive. In addition, the Potency in [8] was 48.6 µM (active).

Consider `COC(=O)c1ccccc1S(=O)(=O)NC(=O)N(C)c1nc(C)nc(OC)n1`, for which the Potency result in test [1], in [2], in test [3], in test [4], in test [18] and in [6] was “inactive” each time. Also, the Potency result (in the test with Aromatase (Homo sapiens); in [7]; in test [8]; in [11]; in test [13]; in [17]) was “inactive” each time. For the same molecule, the Potency entry in test [15] was “inactive”. In addition, the molecule was called inactive in [16], in [9], in [10] and in [19].

For `NC(=S)C(N)=S`, the Potency entry (in test [1]; in test [2]; in [4]; in test [18]; in test [6]; with Aromatase (Homo sapiens)) was “inactive” each time. The Potency result in [7], in [8], in test [11], in test [17] and in test [15] was “inactive” in each case. Further, the result in test [16], in test [9], in test [10] and in [19] was inactive. In addition, the activation in [5] was -1.3%.

Take `Oc1c(Cl)cccc1Cl`: the Potency entry (in test [1]; in [2]; in test [4]; in [18]; in test [6]; in the test with Aromatase (Homo sapiens)) was “inactive” throughout. Further, the Potency entry in test [7], in test [8], in test [11], in test [14], in test [17] and in test [15] was “inactive” in each case. The result in test [16], in test [9], in test [10] and in test [19] was inactive. Further, the activation in [5] is 20.4%.

On to `CNC(=O)Oc1ccccc1C1OCCO1`, for which the Potency entry in test [1], in test [2], in [3], in test [4], in test [18] and in test [6] was “inactive” throughout. The Potency entry (with Aromatase (Homo sapiens); in [7]; in [11]; in [12]; in test [13]; in [14]) was “inactive” each time. In [15], the Potency entry was “inactive”. Also, in test [5], the activation is -9.73%. The outcome in test [9] and in test [10] was inactive.

With `COP(=S)(OC)Oc1ccc(S(N)(=O)=O)cc1`, the Potency entry in test [1], in test [2], in test [3], in test [4], in test [18] and in test [6] was “inactive” throughout. The Potency entry (with Aromatase (Homo sapiens); in test [7]; in test [11]; in test [12]; in [13]; in test [14]) was “inactive” throughout. For the same molecule, the Potency entry in test [17] and in [15] was “inactive” each time. In test [5], the activation was 10.7%. Moreover, the molecule was classed as inactive in test [10] and in test [19].
